Among all 310,000 compounds or so, about 3,900 (1.3%) were called active.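 The calls were made as follows: active = compounds whose thallium flux B-score, printed positive for inhibition, exceeds three library SD while starting fluorescence stays within three; inactive = the rest.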 The entries come from a sample that favours actives as a whole.

Sequence of Potassium voltage-gated channel subfamily KQT member 1 (Homo sapiens) (P51787 whole entry, looked up): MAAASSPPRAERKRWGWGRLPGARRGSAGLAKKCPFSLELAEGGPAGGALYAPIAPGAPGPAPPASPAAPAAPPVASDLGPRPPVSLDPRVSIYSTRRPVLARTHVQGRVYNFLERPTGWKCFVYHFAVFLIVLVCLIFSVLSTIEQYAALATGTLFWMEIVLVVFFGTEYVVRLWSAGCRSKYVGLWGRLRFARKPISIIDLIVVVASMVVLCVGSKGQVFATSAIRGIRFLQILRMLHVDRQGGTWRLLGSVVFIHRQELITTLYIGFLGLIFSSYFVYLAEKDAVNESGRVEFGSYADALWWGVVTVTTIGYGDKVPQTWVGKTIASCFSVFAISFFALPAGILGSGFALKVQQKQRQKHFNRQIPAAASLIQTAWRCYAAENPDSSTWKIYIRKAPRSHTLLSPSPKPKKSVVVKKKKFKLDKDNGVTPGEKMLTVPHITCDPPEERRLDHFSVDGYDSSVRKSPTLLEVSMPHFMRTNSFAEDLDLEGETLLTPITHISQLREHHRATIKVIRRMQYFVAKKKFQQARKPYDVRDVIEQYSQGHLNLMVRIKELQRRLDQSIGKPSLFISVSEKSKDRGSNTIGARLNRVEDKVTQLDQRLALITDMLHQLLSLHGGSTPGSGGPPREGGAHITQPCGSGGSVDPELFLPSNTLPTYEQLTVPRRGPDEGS

The test has as its target Potassium voltage-gated channel subfamily KQT member 1 (Homo sapiens) (UniProt P51787). The experiment in a line: KCNQ1 potassium current blockers – cell-based, thallium flux, high-throughput, primary screen (AID 2642).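 Also: channel opened by potassium depolarization with thallium stimulus after 20 min compound exposure.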 The note with it: CHO-K1 KCNQ1, FluxOR thallium flux fluorescence, at 10 µM; hits give high values.
With `CC(=O)C(C)n1cnc2scc(-c3ccc(C)cc3)c2c1=O` (stereo unspecified), the B-score entry is “inactive”.
The same measure for `COc1ccc(NC(=O)NNC(=O)COc2cc(C)c(Cl)c(C)c2)c(OC)c1`: “inactive”; for `O=S(=O)(c1cccc2nonc12)N1CCN(c2cccc(Cl)c2)CC1`: “inactive”.
In the case of `Cc1nc(-c2ccc(F)cc2)c(CC(=O)Nc2cccc(S(=O)(=O)N3CCOCC3)c2)s1` it was “inactive”.
With `CCC(C)N1C(=O)S/C(=C/c2ccc(Sc3nc4ccccc4[nH]3)o2)C1=O` (stereo unspecified), the B-score was 13 (active).
On to `Cc1noc(/C=C/c2ccco2)c1S(=O)(=O)N1CCC(C(=O)N2CCc3ccccc32)CC1`, for which the B-score entry is “inactive”.
In the case of `O=C1c2ccccc2C(=O)c2c1cccc2N1CCN(C/C=C/c2ccccc2)CC1` it was “inactive”; in that of `CC(C)(O)C#Cc1ncc(C(F)(F)F)cc1Cl`, “inactive”.
The same measure for `Cc1cccc(NC(=O)c2ccc3c(=O)n(CC4CCCO4)c(=S)[nH]c3c2)c1` (stereo unspecified): “inactive”; for `CCS(=O)(=O)C1=NSC2=NC(=O)/C(=C\c3cc(C)n(-c4cccc(OC)c4)c3C)C(=N)N21`: 8 (active).
In the case of `CC(NCC(=O)Nc1cc(Cl)cc(Cl)c1)c1ccccc1` (stereo unspecified) it was “inactive”; in that of `Cc1ccccc1N1CCN(S(=O)(=O)c2ccc3ccccc3c2)CC1`, “inactive”; in that of `CCOC(=O)C1CCN(Cc2nnc(-c3cccc(Br)c3)o2)CC1`, “inactive”.
With `O=C(O)CCC(=O)NCc1ccc2[nH]c3c(c2c1)CCCC3`, the B-score result is “inactive”.
The same measure for `O=C(N/N=C/c1cc2c(cc1Br)OCO2)C1COc2ccccc2O1` (stereo unspecified): “inactive”.
On to `Cc1cccc(N2CCN(C(=O)c3cc4c(=O)[nH]c5ccccc5c4n3C)CC2)c1C`, for which the B-score entry is “inactive”.
Turning to `COc1ccccc1C(=O)NC(CCSC)C(=O)N1CCN(C/C=C/c2ccccc2)CC1` (stereo unspecified), the B-score result was “inactive”.
In the case of `COc1ccc(N2CCN(C(=O)c3ccc(N4CCCCS4(=O)=O)cc3)CC2)cc1` it was “inactive”.
The same measure for `Cc1ccccc1NC(=O)NCc1ccco1`: “inactive”.
Turning to `COC(=O)[C@H](Cc1ccccc1)NC(=O)Nc1ccc(OC)cc1`, the B-score entry is “inactive”.
In the case of `COc1ccccc1C(=O)NC(=S)NC12CC3CC(CC(C3)C1)C2` it was “inactive”; in that of `Cc1nc(Nc2ccc3c(c2)OCCO3)c2nnn(Cc3ccccc3Cl)c2n1`, 7 (active); in that of `CCCc1cc(=O)[nH]c(SCC(=O)Nc2sc3c(c2C#N)CCCC3)n1`, “inactive”.
In the case of `Cc1ccc(OC(=O)c2cncc(Br)c2)c(C)c1` it was “inactive”; in that of `CC(C)c1ccccc1OCC(O)CN(CC(O)COc1cccc2ccccc12)C(C)C` (stereo unspecified), 6 (active); in that of `Cc1cc(C)cc(N(CC(=O)NCC2CCCO2)S(=O)(=O)c2c(C)noc2C)c1` (stereo unspecified), “inactive”.
In the case of `COc1ccc(S(=O)(=O)N2CCCC2CNC(=O)C(=O)NC2CC2)cc1` (stereo unspecified) it was “inactive”; in that of `CC(C)(C)OC(=O)N/N=C/c1cn(-c2ccccc2)nc1-c1cccnc1`, “inactive”; in that of `O=C(Nc1cccc(Br)c1)c1ccc2snnc2c1`, “inactive”.
`COC(=O)C[n+]1cccc2ccccc21`: the B-score was 8 (active).
For `CCN(CC)CC(=O)Nc1sc2c(c1C(=O)c1ccccc1C)CCC2`, the B-score was 8 (active).
In the case of `CCN(CC(=O)Nc1c(F)cccc1F)C(=O)c1ccc(Sc2nncn2C)c([N+](=O)[O-])c1` it was “inactive”; in that of `CC(NC(=O)c1cc(=O)[nH]c2ccccc12)c1ccc(F)cc1F` (stereo unspecified), “inactive”.
The same measure for `NS(=O)(=O)c1ccc(CCNC(=S)Nc2ccc(S(N)(=O)=O)cc2)cc1`: “inactive”; for `C/C(=N\NC(=S)NC1CCCCC1)c1ccc(C)o1`: “inactive”; for `O=C(O)c1ccccc1NC(=O)c1ccccc1-c1ccccc1C(=O)O`: “inactive”.
The same measure for `Cc1ccccc1OCC(=O)Nc1ccc(N2CCN(C(=O)C(C)C)CC2)c(Cl)c1`: 6 (active).
Take `CCOC(=O)c1sc(=NC(=O)c2ccc(Br)cc2)n(C)c1C`: the B-score result is “inactive”.
The same measure for `CCOC(=O)c1nnn(-c2nonc2-n2cccc2)c1CN1CCC(C(=O)OCC)CC1`: “inactive”; for `N#CC1=C(SCc2ccc(C#N)cc2)N=C(N)C(c2nc(-c3ccccc3)cs2)C12CCCCC2` (stereo unspecified): 6 (active); for `Cc1c(CN2CC[C@@H](N3CCN(c4ccccn4)CC3)[C@H](O)C2)[nH]c2ccc(F)cc12`: “inactive”.
The same measure for `CC1CCC(N2CC(=O)N(Cc3ccc4c(c3)OCO4)C(c3ccc(F)cc3)C2=O)CC1` (stereo unspecified): 6 (active).
For `CC(=O)c1cc2c(cc1NC(=O)Cn1nc(-c3ccc(F)cc3)ccc1=O)OCO2`, the B-score result is “inactive”.
In the case of `O=C(NCCCN1CCOCC1)c1ccc2c(c1)N(Cc1cccc(F)c1)C(=O)c1ccccc1S2` it was “inactive”; in that of `COc1cc(CN2CCNC(=O)C2CC(=O)NCCc2ncccc2C)cc(OC)c1` (stereo unspecified), “inactive”; in that of `COc1ccccc1NC(=O)C1CCN(C(=O)c2ccc(C(C)(C)C)cc2)CC1`, “inactive”.
The same measure for `COc1ccc(NC(=O)c2sc3nc(C)nc(N4CCN(c5ccccn5)CC4)c3c2C)c(OC)c1`: “inactive”.
Turning to `CCOC(=O)N1CCN(C(=O)c2ccc(S(=O)(=O)Nc3cccc(C(F)(F)F)c3)cc2)CC1`, the B-score result is “inactive”.
In the case of `CCOC(=O)Cn1c(=O)n(Cc2ccc(OC)cc2)c(=O)c2cccnc21` it was “inactive”; in that of `C[n+]1ccc(/C=C/c2c[nH]c3ccccc23)cc1`, 13 (active); in that of `COc1cc(C(=O)N/C(=C\c2cn(C)c3ccccc23)C(=O)N2CCOCC2)cc(OC)c1OC`, “inactive”.
As for `FC(F)(F)c1cc(-c2ccco2)nc(NCc2ccc(Cl)cc2)n1`, the B-score was 11 (active).
In the case of `CC(C)(C)c1ccc(/C=C/C(=O)NC2CCS(=O)(=O)C2)cc1` (stereo unspecified) it was “inactive”; in that of `CC(=O)c1c(C)n(-c2ccc(C)cc2)c2ccc(O)cc12`, “inactive”.
In the case of `CCCc1nnc(SCC(=O)Nc2ccc(C(=O)OCC)cc2)o1` it was “inactive”; in that of `COC(=O)[C@@H](Cc1ccccc1)NC(=O)NCCc1ccccc1`, “inactive”.
In the case of `O=C(NCC1CCCO1)c1cc(-c2ccccc2)nc2ccccc12` (stereo unspecified) it was “inactive”.
For `O=C(NCCc1ccc(Cl)cc1)c1cccc(N2CCCC2=O)c1`, the B-score entry was “inactive”.
The same measure for `O=c1cc(O)nc(SCc2ccccc2Cl)[nH]1`: “inactive”; for `COc1ccccc1N1CCN(c2ncnc3sc(C)c(-c4ccccc4)c23)CC1`: 9 (active).
On to `CN1CCN(C2=NCCO2)CC1`, for which the B-score result was “inactive”.
In the case of `COc1ccccc1NC(=O)/C=C/C(N)=O` it was “inactive”; in that of `CCCN1C(=O)C(Cc2nc3ccccc3c(=O)n2-c2ccccc2)c2cc(C)ccc21` (stereo unspecified), “inactive”; in that of `CC1(C(=O)N/N=C/c2cc3c(cc2Br)OCO3)CC1(Br)Br` (stereo unspecified), 9 (active).
The same measure for `CCC/C=C(\CCC)C(NC(=O)Cc1ccccc1)c1ccc(C(=O)OC)cc1` (stereo unspecified): “inactive”; for `CCC(=O)Nc1ccc(C(=O)Nc2ccc3c(c2)C(=O)N(CC2CCCO2)C3=O)cc1` (stereo unspecified): “inactive”.
In the case of `Cc1ccc(S(=O)(=O)N2CCN(CC(=O)N/N=C/c3ccc(Br)s3)CC2)cc1` it was “inactive”; in that of `CCOc1cc(C2C(C(=O)OC(C)C)=C(C)NC3=C2C(=O)CCC3)cc([N+](=O)[O-])c1O` (stereo unspecified), “inactive”; in that of `Cc1cc(/C=C2/SC(=O)N(CC(=O)N3CCCC3)C2=O)ccc1N1CCOCC1`, “inactive”.
With `O=C(COC(=O)[C@H](Cc1ccccc1)NC(=O)c1cccs1)Nc1cc(F)ccc1F`, the B-score was 6 (active).
In the case of `CC1C(=O)Nc2ccc(S(=O)(=O)N3CCN(c4ccccc4F)CC3)cc2NC1=O` (stereo unspecified) it was “inactive”; in that of `COC(=O)c1cc(NC(=O)c2cccnc2)ccc1N1CCOCC1`, “inactive”.
For `CCc1cccc(NC(=O)C2CCCN(S(=O)(=O)c3ccc4[nH]c(=O)ccc4c3)C2)c1` (stereo unspecified), the B-score result was “inactive”.
In the case of `Cc1csc(NC(=S)Nc2cccc(Cl)c2)n1` it was “inactive”; in that of `O=[N+]([O-])c1cccc(Nc2c3ccccc3nc3ccccc23)c1`, 8 (active); in that of `O=S(=O)(NCCSc1ccccn1)c1ccc(Cl)cc1`, “inactive”.
The same measure for `CCOC(=O)c1c(NC(=O)CSc2cn(CC)c3ccccc23)sc2c1CCC2`: “inactive”.
In the case of `CCOc1ccc(S(=O)(=O)N2CCN(C(=S)NCC3CCCO3)CC2)cc1` (stereo unspecified) it was “inactive”; in that of `O=C(Nc1nnc(S(=O)(=O)N2CCOCC2)s1)c1cccc(Br)c1`, “inactive”.
On to `COc1c(N2CCN(C(=S)Nc3ccccc3F)C(C)C2)c(F)cc2c(=O)c(C(=O)O)cn(C3CC3)c12` (stereo unspecified), for which the B-score entry is “inactive”.
For `CCCN1Cc2cccc(C(=O)NCc3ccccc3)c2C1=O`, the B-score was 8 (active).
In the case of `O=C(N/N=C/C=C/c1ccccc1)C1CC1(c1ccccc1)c1ccccc1` (stereo unspecified) it was “inactive”.
The same measure for `O=S(=O)(c1ccccc1)c1nc(Cc2ccccc2)oc1N1CCOCC1`: “inactive”; for `COc1ccc(C)cc1NC(=O)Nc1ccccc1SC`: “inactive”; for `COc1ccc(-n2c(C)cc(C(=O)COC(=O)c3cc(OC)c(OC)cc3NC(=O)c3cccs3)c2C)cc1`: “inactive”.
In the case of `Cc1cc2nc3c(=O)n(Cc4ccccc4)c(=O)[nH]c3nc2cc1N` it was 8 (active).
Take `Cc1cc(=O)oc2c3c(cc(OCC(=O)NCCC(=O)N[C@@H](C)C(=O)O)c12)OC(C)(C)CC3`: the B-score entry was “inactive”.
Take `COc1ccc(S(=O)(=O)N2CCOCC2)cc1NC(=O)COc1ccccc1`: the B-score entry is “inactive”.
Take `O=C(c1c(F)cccc1Cl)N1CCN(c2ccccn2)CC1`: the B-score result was “inactive”.
In the case of `S=C(NCCc1ccccc1)NCC1CCCO1` (stereo unspecified) it was “inactive”; in that of `CC(C)OC(=O)C(C#N)c1nc2ccccc2nc1N1CCN(Cc2ccccc2)CC1` (stereo unspecified), 7 (active).
In the case of `O=C(O)CCCn1c(=O)c2cccn2c2ccc(F)cc21` it was “inactive”; in that of `Cc1ccc(NC(=S)Nc2ccc(F)cc2)cc1`, “inactive”.
The same measure for `FC(F)Oc1ccc(NC(=S)NCc2ccco2)cc1Cl`: 7 (active); for `CCOc1cc(CN2CCCC(CO)(Cc3ccc(F)cc3F)C2)ccc1OC` (stereo unspecified): “inactive”.
Turning to `COc1ccc(C)cc1NC(=O)NCCCCc1ccccc1`, the B-score entry was “inactive”.
On to `CCOC(=O)C1CCc2nc3ccccc3c(=O)n21` (stereo unspecified), for which the B-score entry is “inactive”.
The same measure for `CC1(C)NC(=O)N(CC(=O)Nc2cc(C(F)(F)F)cc(C(F)(F)F)c2)C1=O`: “inactive”; for `CC(=O)NCc1ccc(S(=O)(=O)NC2CCN(Cc3ccccc3)CC2)cc1`: “inactive”.
As to `CCC(C)[C@@H](C(=O)N1CCNCC1)n1cc(CCCCN)nn1` (stereo partly specified), the B-score entry is “inactive”.
The same measure for `CCCCCCCC[n+]1cccc(C(=O)N2c3c(nc(N)[nH]c3=O)NC(C)C2C)c1` (stereo unspecified): “inactive”; for `Cc1cccc(N2CCC(NCc3c(C(=O)N4CCCCC4)nc4c(C)cccn34)CC2)c1`: “inactive”; for `Cc1ccc2c(Cl)c(C(=O)Nc3nn[nH]n3)sc2c1`: “inactive”.
In the case of `Oc1cccc(/C=N/Nc2ccc(Cl)nn2)c1O` it was “inactive”; in that of `CSc1ccc(S(=O)(=O)N2CCC(C(=O)NCc3ccncc3)CC2)cc1`, “inactive”.
The same measure for `CCc1ccc(-c2cc(C(=O)NCc3ccco3)c3ccccc3n2)s1`: 6 (active).

These data come from PubChem BioAssay AID2642 (Johns Hopkins Ion Channel Center, 2010).
